# Screening data (PubChem)
# A selection: hits, their analogues and other compounds. The true share with any hit is near 12%.
# HP1b binding inh: HP1-beta chromodomain-methylated histone interaction inhibition. hit rate 0.56% among 390,000. AID 540317. Potency, µM (titrated, usually from 114 µM), inactives show top-dose activity change, negative = inhibition, usual class: inhibitors. AlphaScreen HP1-beta / biotin-H3K9me3 peptide binding; note: nearly all actives have a fitted effect of over 70% in size
# Target sequence (P83916 whole entry, looked up): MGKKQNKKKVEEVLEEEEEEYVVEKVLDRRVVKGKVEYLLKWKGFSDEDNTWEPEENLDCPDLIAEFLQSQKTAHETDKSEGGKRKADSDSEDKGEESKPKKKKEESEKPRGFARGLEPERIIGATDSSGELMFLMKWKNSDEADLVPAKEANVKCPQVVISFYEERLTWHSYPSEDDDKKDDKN
#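 HP1-beta protein (50 nM final) preincubated 30 min at room temperature with biotinylated H3(1-18)K9me3 peptide (50 nM) in PBS pH 7.4, 0.01% Tween-20, then compound added for 30 min. AlphaScreen streptavidin donor/nickel chelate acceptor beads (10 ug/mL final), 30 min dark, luminescence read.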
# PLK1 PBD inh: blocks phosphopeptide binding to human PLK1 polo-box domain | Potency, µM, without a hit: max response, negative = inhibition, most hits filed as inhibitors | P53350 | Plk1 PBD binding of FITC phosphopeptide, fluorescence polarization | hit rate 2.8% among 360,000 | AID 720504; note: series mostly up to about 57 µM; % is set by controls: 0 for no effect and ±100 for the full control effect; nearly all actives have a fitted effect of over 65% in size
# JMJD2A Tudor: blocks the human JMJD2A Tudor domain; hit rate 4.4% among 390,000; AlphaScreen JMJD2A-Tudor / H3K4me3 peptide binding; Potency, µM (series often up to 114 µM), for inactives: at the highest dose activity change, negative = inhibition, actives largely listed as inhibitors; note: % is set by controls: 0 for no effect and ±100 for the full control effect; nearly all actives have a fitted effect of over 50% in size
# G9a block: inhibitors of human histone lysine methyltransferase G9a; Potency, µM (doses to about 102 µM), for the others: at the highest dose activity, negative = inhibition, hits mostly inhibitors; Q96KQ7; hit rate 8.8% among 350,000; G9a H3K9 monomethylation, AlphaScreen, 2 h; note: % is set by controls: 0 for no effect and ±100 for the full control effect; nearly all actives have a fitted effect of over 75% in size
# Target sequence (Q96KQ7 913-1193 limits assumed): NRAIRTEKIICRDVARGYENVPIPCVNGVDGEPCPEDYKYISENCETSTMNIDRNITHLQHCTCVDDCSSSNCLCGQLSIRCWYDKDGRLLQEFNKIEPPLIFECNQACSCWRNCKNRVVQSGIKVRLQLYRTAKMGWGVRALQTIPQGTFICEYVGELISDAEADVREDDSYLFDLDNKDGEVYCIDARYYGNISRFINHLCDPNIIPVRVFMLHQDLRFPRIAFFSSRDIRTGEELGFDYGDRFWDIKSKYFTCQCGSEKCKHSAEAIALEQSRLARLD
#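 Enzyme 20 nM + cpd, 15 min RT; add b-H3K9 pep 500 nM / SAM 20 uM; 2 h RT; anti-H3K9me1 Ab 0.5 ug/mL + SA donor / anti-rabbit acceptor beads 20 ug/mL each, 10 min; AlphaScreen read.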
# BAZ2B inh: BAZ2B (human) inhibition; AID 504333; hit rate 4.4% among 360,000; Q9UIF8; Potency, µM (series often up to 114 µM), for the others: top-dose activity change, negative = inhibition, most hits filed as inhibitors; AlphaScreen BAZ2B-H3K14Ac peptide displacement; note: % is set by controls: 0 for no effect and ±100 for the full control effect; nearly all actives have a fitted effect of over 60% in size
#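 Multi-concentration screen (max 110 uM) measuring displacement of acetylated histone H3 peptide from BAZ2B by AlphaScreen, using 50 nM protein, 50 nM peptide and 10 ug/mL streptavidin donor plus Ni-chelate acceptor beads.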
# Sfp inh: Sfp phosphopantetheinyl transferase inhibition | Q9F4F7 | Biochemical Sfp PPTase activity, qHTS | Potency, µM, for inactives: largest response in the series, negative = inhibition, actives largely listed as inhibitors | hit rate 3.5% among 310,000;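 note: the enzyme is Sfp with the accession as filed and its product quenches rhodamine fluorescence; 0% = enzyme reaction without inhibitor and -100% = no enzyme wells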
#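 Sfp 15 nM + cpd, 15 min RT; start w/ rhodamine-CoA 5 uM, BHQ-2-YbbR 12.5 uM (final); 50 mM Hepes pH 7.6, 10 mM MgCl2, 0.01% NP-40, 0.01% BSA; read 525/598 nm at 0 and 30 min.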
# Numbers without * were called inactive; ? = inconclusive; . = no result shown; ! = a repeat was not active; [ ] = another dose, or the depositor's remark. Calls come from the whole dose curve; as a rule, active = well fitted curve in the direction sought with a large enough effect; inconclusive = small, poorly fitted or top-dose-only effect, or another doubt; inactive = no such curve, though single readings can be large; an effect the other way counts as inactive or inconclusive. Potency is the fitted concentration of half-maximal effect.
SMILES,HP1b binding inh,PLK1 PBD inh,JMJD2A Tudor,G9a block,BAZ2B inh,Sfp inh
O=C(Nc1cccs1)NC1CCCC1,0%,-11%,-25%,32µM*,-32%,-7%
NCCC[C@@H](CC(=O)N[C@@H]1CCCC[C@H]1C(=O)N[C@H](CC(=O)N[C@@H](CCC(=O)O)CC(=O)O)Cc1c[nH]c2ccccc12)NC(=O)C[C@H](Cc1c[nH]c2ccccc12)NC(=O)[C@@H]1CCCC[C@H]1N,.,.,.,.,.,-23%
O=C1Nc2ccccc2C1=Nc1ccccc1-c1ccccc1,6%,0%,?,.,.,.
O=C(NNc1cc(Cl)cc(Cl)c1)c1sccc1Cl,36%,.,-27%,.,.,.
CC(C#N)Sc1ccc(S(=O)(=O)N(C)C2CCCCC2)cn1 (stereo unspecified),73%,-2%,23%,?,16%,.
CCN1CCN(C(=O)C2CCN(Cc3nc(-c4cccc(Cl)c4)oc3C)CC2)CC1,-2%,-12%,-20%,?,3%,6%
O=C(Nc1ccccc1)c1cnc(N2CCCCC2)c2ccccc12,44%[57 µM],.,19%,49%[59 µM],12%,.
O=C(CCl)c1ccc(Cc2ncc(C(F)(F)F)cc2Cl)s1,30%,2.4µM*,79µM*,?,?,-20%
O=C(CC(C(=O)O)c1ccc(F)cc1)c1ccc(Cl)cc1 (stereo unspecified),47%,-9%,-8%,9%,-8%,8%
Cc1ccc(S(=O)(=O)N2CCCc3cc(NC(=O)c4ccccc4Cl)ccc32)cc1,83%,.,-4%,29%[59 µM],12%,.
COc1ccc(CNC(=O)c2ccc(N3CCOCC3)c([N+](=O)[O-])c2)cc1,27%,6%,-17%,-11%,-25%,11%
C=CCNC(=S)/N=c1/ccccn1CCC,22%,-22%,-6%,-9%[12.7 µM],-7%,5%
Nc1nc(N)c2[nH]cnc2n1,71%,0%,-7%,.,.,.
Cc1ccc(C)c(NS(=O)(=O)c2ccc(NC(=O)CSc3ccc(Cl)cc3)cc2)c1,8%,24µM*,-24%,-7%[59 µM],0%,7%
CC(=O)Nc1ccc(Nc2nc(C(F)(F)F)nc3c2nnn3Cc2ccccc2Cl)cc1,34%,-16%,-9%,.,-7%,?
CC1Sc2ccc(S(=O)(=O)CCC(=O)NCc3ccccc3)cc2NC1=O (stereo unspecified),?,?,79µM*,-23%,-18%[57.1 µM],5%
CCCCCn1c(N)c(-c2nc3ccccc3o2)c2c([N+](=O)[O-])nn(C)c(=O)c21,21%,-29%,45µM*,-34%[59 µM],?,3%
O=[N+]([O-])c1ccccc1OCCOCCOc1cccc2cccnc12,?,-12%,20µM*,2µM*,32µM*,?
COc1ccc(S(=O)(=O)NCC2CCCN(C(=O)CCC(F)(F)F)C2)cc1 (stereo unspecified),27%,-5%,-15%,32%,-1%,21%
O=C1c2ccccc2C(=O)N1C1CCCCC1,83%,-3%,-1%,8%,-6%,-9%
Nc1ncnc2c1ncn2[C@@H]1O[C@H](COP(=O)(O)OP(=O)(O)O)[C@@H](O)[C@H]1O,.,.,.,35%[59 µM],.,50µM*!
O=c1c2ccccc2sn1-c1nccs1,?,2.4µM*,5.6µM*,1.4µM*,5µM*,2.2µM*
CCc1ccc(C2Sc3ccccc3NC3=C2C(=O)c2ccccc23)cc1 (stereo unspecified),?,.,25µM*,10µM*,.,.
O=C(COC(=O)c1cc(Cl)ccc1O)NCCNC(=O)COC(=O)c1cc(Cl)ccc1O,9%,-4%,-12%,40µM*,10%,10%
CCC1CCCCN1C(=O)COC(=O)c1cc(C)nc2ccccc12 (stereo unspecified),33%,-4%,-7%,-3%[59 µM],-4%,.
SMILES,HP1b binding inh,PLK1 PBD inh,JMJD2A Tudor,G9a block,BAZ2B inh,Sfp inh
CSc1cccc(NC(=O)CN(C)S(=O)(=O)c2ccc3c(c2)n(C)c(=O)c(=O)n3C)c1,34%,.,-15%,1µM*,-19%,.
O=C(CNC(=O)c1ccccc1Cl)NCC(c1cccs1)N1CCOCC1 (stereo unspecified),45%,0%,-12%,-5%[0.501 µM],-9%,.
CC(C)[C@@H](OCc1ccccc1)[C@H](C)/C=N\O[C@@H](C)c1cn([C@@H]2COC[C@@H]2O)nn1,.,.,.,.,.,1%
Oc1ccc(Br)cc1C1C=C(c2ccc3c(c2)OCO3)NC(c2ccc(Br)cc2)N1 (stereo unspecified),15%[57 µM],.,-6%[57.1 µM],.,.,.
CCOC(=O)c1c(NC(=O)c2ccccc2N(C)S(=O)(=O)c2ccccc2)sc2c1CCCC2,47%,-12%,-9%,35%[59 µM],-3%,12%
COc1ccccc1NC(=O)N1CCN(C(=O)c2ccco2)CC1,16%[57 µM],-3%,5%,84%,0%,23%
Cc1ccc2c(c1)NC(=O)C(CC(=O)NCCCN1CCN(c3cc(Cl)ccc3C)CC1)O2 (stereo unspecified),21%,-8%,-24%,45µM*,-34%,?
CC(=O)c1cccc(NC(=O)Nc2nc(C)cc(C)n2)c1,29%,9%,-6%,.,-9%,-9%
COc1ccc(OC)c(/C=C2\SC(=S)N(NS(=O)(=O)c3ccccc3)C2=O)c1,-3%,?,?,-37%[12.7 µM],40µM*,1%
c1ccc(CNc2nc(-c3cccnc3)cs2)cc1,17%,-10%,?,50µM*,?,35µM*
Cc1ccccc1CC1(CO)CCCN(C(=O)c2ccc3ncccc3c2)C1 (stereo unspecified),-2%,2.7µM*,8.9µM*,.,1%,-3%
CCN(CC(=O)NC(=O)NCc1ccco1)Cc1ccccc1,-15%,-17%,-29%,?,-31%,.
Cc1ccccc1N1C(=O)c2ccccc2N2C(=O)c3ccccc3C12 (stereo unspecified),32%,-1%,3%,?,-24%,1%
COc1cccc(-n2nnnc2SCC(=O)Nc2ccc(NC(C)=O)cc2)c1,3%,24µM*,?,19%,1%,-3%
CCOc1ccc(N2C(=O)CC(N3CCN(c4ccc([N+](=O)[O-])cc4)CC3)C2=O)cc1 (stereo unspecified),35%,-7%,-18%,7.9µM*,-25%,-13%
CC(=O)Nc1ccc(NC(=O)COC(=O)c2ccc(S(=O)(=O)NCc3ccco3)cc2)cc1,17%[57 µM],4%,-3%,.,.,.
Cc1cc(C)c(NC(=S)N(CCN(C)C)Cc2cccs2)c(C)c1,19%,-5%,-29%,-4%[59 µM],-36%,-15%
CC1CCCN(CCCN2C(=O)C3C(C(=O)Nc4ccc(Cl)cc4)C4C=CC3(O4)C2C(=O)NC2CCCCC2)C1 (stereo unspecified),-24%,-10%,-16%,45µM*,-3%,7%
CCOC(=O)CNC(c1ccccc1)c1cc(Br)ccc1NC(=O)CCN1CCOCC1 (stereo unspecified),2%,?,-28%,?,0%,16µM*
CCOC(=O)N1CCc2c(sc(NCc3cc(OC)ccc3OC)c2C(=O)Nc2cc(OC)ccc2OC)C1,-7%,.,?,7.1µM*,32µM*,.
